Inconclusive results are not listed. A number with no mark means an inactive call. Calls of active or inactive are those of the source. Calls follow the shape of the dose curve; as a rule, active = well fitted activation curve with a large enough effect; inconclusive = small, poorly fitted or top-dose-only effect; inactive = no such curve, though single readings can be large or run the other way.
Assay: qHTS assay for re-activators of p53 using a Luc reporter: Hit Validation with no p53 Expressed; as to activity change, positive = activation: 0% is about no effect
Conditions: p53-null cells, luciferase reporter counter-screen; series mostly up to 46.1 µM; activity change, positive = activation: at the top concentration
How it was run: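 Counter-screen of primary hits in a cell line not transfected with p53, in Opti-MEM with 10% FBS; compounds at several concentrations (10 mM stock, 1:5; top 46.1 µM in well), 24 h at 37 deg C, 5% CO2. Luminescence read after 10 min with Amplite reagent.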
With `CC1CC1C(=O)Nc1nc2ccc(S(C)(=O)=O)cc2s1` (centres undefined) the “activity change, positive = activation” value was 46.1%. With `CC(C)(C)OC(=O)N1CCC(C(=O)Nc2ccc3c(c2)CCC3)CC1` the “activity change, positive = activation” value was 46.9%. In the case of `O=C(NCCCNC1CCCCC1)c1ccc(/C=N/O)nc1`, the “activity change, positive = activation” value is reported as 16.6%. For `CCN(CC)C(=O)CNC(=S)N(CCCN1CCOCC1)Cc1cccs1`, the “activity change, positive = activation” value was 0.343%. In the case of `COc1cc(NC(=O)C(C)C)ccc1NC(=O)c1ccco1`, the “activity change, positive = activation” value is reported as -0.602%. In the case of `COCCn1c(C)cc(C(=O)CSc2nc3ccccc3s2)c1C`, the “activity change, positive = activation” value is reported as -4.14%. For `Cc1cc(C(F)(F)F)c(C#N)c(SCC(=O)Nc2nc3ccccc3s2)n1`, the Potency was 0.116 µM (active). For `CCN(Cc1ccccc1)C(=O)CN1C(=S)NC(C)(C)CC1C` (centres undefined), the “activity change, positive = activation” value was -54%. For `CCOc1ccc(C(O)Cc2nc3ccccc3n2C)cc1` (centres undefined), the “activity change, positive = activation” value was -16.8%. In the case of `CCOC(=O)c1c(C)nc(-c2ccccc2)nc1NC(=O)CC`, the “activity change, positive = activation” value is reported as -26.4%. In the case of `Cc1ccc2nc(-c3ccc(NC(=O)COC(=O)c4cncc(Br)c4)cc3)sc2c1`, the “activity change, positive = activation” value is reported as -17.4%. With `Cc1cc(NC(=O)c2ccc3nccnc3c2)ccc1Br` the “activity change, positive = activation” value was -28.8%. For `Cc1cc(-c2ccccc2)n2ncc(-c3ccccc3)c2n1`, the Potency was 1.84 µM (active). With `Oc1[nH]c2ccccc2c1C=Nc1ccc2c(c1)OCCO2` the “activity change, positive = activation” value was 36.1%. With `CCOC(=O)N/N=C\c1ccc(C)s1` the “activity change, positive = activation” value was 10.1%. For `CN(Cc1ccccc1)c1ncnc2ccc(Br)cc12`, the “activity change, positive = activation” value was -15.8%. For `O=[N+]([O-])c1ccc(NC(=S)NCCc2ccc(F)cc2)cc1`, the “activity change, positive = activation” value was -45.7%. With `CCCC(=O)NC(c1cccs1)c1cc([N+](=O)[O-])c2cccnc2c1O` (centres undefined) the “activity change, positive = activation” value was -22.1%. In the case of `COC(=O)CSc1nc2cc3c(cc2cc1C#N)OCO3`, the “activity change, positive = activation” value is reported as -2.65%. With `COc1cc(C(=O)NCCc2cn3ccc(C)cc3n2)cc(OC)c1OC` the “activity change, positive = activation” value was -28.5%. With `CCOc1ccc(-c2cnc3ccccc3n2)cc1` the “activity change, positive = activation” value was -34.8%. For `O=C(NC(=S)Nc1nc2ccccc2s1)c1ccco1`, the “activity change, positive = activation” value was -0.197%. With `N#C/C(=C\c1ccccc1[N+](=O)[O-])c1nc(C2CC2)cs1` the Potency was 11.6 µM (active). With `COc1ccc2cc(C3(C)NC(=O)N(CC(=O)Nc4c(C)n(C)n(-c5ccccc5)c4=O)C3=O)ccc2c1` (centres undefined) the “activity change, positive = activation” value was -34.1%. For `Cc1cc(NC(=O)c2c(F)c(F)c(F)c(F)c2F)no1`, the “activity change, positive = activation” value was 1.86%. For `O=C(/C(=N/N=C/c1ccc(O)c(O)c1)c1ccccc1)c1ccccc1`, the “activity change, positive = activation” value was -13.4%. For `C=CCn1c(C)cc(C(=O)COC(=O)c2ccc(N)c([N+](=O)[O-])c2)c1C`, the “activity change, positive = activation” value was -12.9%. With `COc1ccc2nc(NC(=O)Nc3ccccc3OC)sc2c1` the “activity change, positive = activation” value was -21.1%. For `Cc1cc(C)nc(CC(N)=O)n1`, the “activity change, positive = activation” value was 10.8%. For `COc1ccccc1C(=O)NNC(=O)c1cccc(F)c1`, the “activity change, positive = activation” value was 15%. With `O=C(OCC(=O)N1CCc2ccccc21)c1ccccc1[N+](=O)[O-]` the “activity change, positive = activation” value was 37%. With `COc1cc(C(C)=O)ccc1Oc1ncnc2c1cnn2-c1ccc(F)cc1` the “activity change, positive = activation” value was 12.1%. In the case of `Cc1c(/C(O)=C2/C(=O)C(=O)N(CCN3CCOCC3)C2c2cccs2)cnn1-c1ccccc1` (centres undefined), the “activity change, positive = activation” value is reported as 16.8%. In the case of `Cc1ccc2cc3cc(C(=O)N4CCCCCC4)oc3nc2c1`, the “activity change, positive = activation” value is reported as 47.8%. In the case of `Clc1cccc(N/N=C(\Cc2nc3ccccc3[nH]2)c2ccccc2)c1`, the “activity change, positive = activation” value is reported as -3.28%. With `O=C(Nc1nnc(-c2cccs2)o1)c1cccc(Oc2ccccc2)c1` the “activity change, positive = activation” value was -49.7%. With `Cc1ccc(OCCN2CCOCC2)cc1C` the “activity change, positive = activation” value was 7.55%. In the case of `c1ccc(COc2ccc(OCCOCCn3cncn3)cc2)cc1`, the Potency is reported as 1.3 µM (active). In the case of `Cc1nn(-c2ccccc2)c(N2CCCC2)c1/C=N/NC(=O)c1cc(-c2ccccc2)nc2ccccc12`, the “activity change, positive = activation” value is reported as -13.5%.

Reference: PubChem BioAssay AID624331 (National Center for Advancing Translational Sciences (NCATS), 2012)
Potency is read from the fitted curve at half-maximal effect.
